# Source: PubChem BioAssay
# Test system: PRMT1 (protein arginine N-methyltransferase 1)
# Assay: small molecules binding arginine methyltransferase PRMT1 – biochemical, small-molecule microarray, 635 nm fluorescence, primary screen (AID 1088);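 also: binding of Prmt1 protein to compounds spotted on small-molecule microarray slides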
# Details: higher = more signal
row,Structure (SMILES),composite z-score
1,C[C@]1(C(=O)NCCN2CCOCC2)c2ccccc2C(=O)N(Cc2ccc(OC(F)(F)F)cc2)[C@H]1c1ccc(CO)cc1,0.562
2,[N-]=[N+]=Nc1ccccc1[C@@H]1OC(c2ccc(OCCCO)cc2)=N[C@]1(CCS(=O)(=O)c1ccccc1)C(=O)NCCN1CCOCC1,1.55
3,CC(C)CN1C(=O)[C@@]2(Cc3ccccc31)c1ccccc1C(=O)N(Cc1ccccc1C(F)(F)F)[C@H]2c1ccc(CO)cc1,-1.7
4,C=CC[C@]1(C(=O)N(C)C)N=C(c2ccc(OCCCO)cc2)O[C@H]1c1ccccc1N=[N+]=[N-],1.48
5,COc1cc2c(cc1OC)CN(C(=O)[C@H]1[C@@H]3C(=O)O[C@@H](c4ccccc4)[C@@H](c4ccccc4)N3[C@@H](c3ccc(OCCO)cc3)[C@]13C(=O)Nc1ccc(C#CC4(O)CCCCCC4)cc13)CC2,1.56
6,COCCCNC(=O)[C@@H]1c2ccccc2C(=O)N(Cc2ccccc2C(F)(F)F)[C@H]1c1ccc(CO)cc1,0.12
7,C=CC[C@]12N=C(c3ccc(OCCCO)cc3)O[C@H]1c1ccccc1N(C)C2=O,1.57
8,CCCC[C@@H]1C[C@H]1[C@@H](NC(=O)c1cccnc1)c1ccc(-c2ccccc2)cc1,-0.537
9,C[C@@H]1ON(c2ccc(C(=O)OC(C)(C)C)cc2)[C@H](c2ccc(Br)cc2)[C@H]1C(=O)N1C(=O)OC[C@H]1Cc1ccccc1,1.53
10,CC(C)CCC[C@@H](C)[C@H]1CC[C@@]2(C)C3=C(CC[C@]12C)[C@@]1(C)CC[C@H](OC(=O)c2ccc(Br)cc2)C(C)(C)C1CC3 (stereo partly specified),0.739
11,COc1cc2c(cc1O)C(C)N(Cc1cc3c(cc1Br)OCO3)CC2 (stereo unspecified),-0.285
12,COc1c(C)cc(-c2cc3c(c(Cc4ccccc4)n2)[Si](C(C)C)(C(C)C)OC3)cc1C,-0.13
13,CN(C)CCCN1C(=O)[C@@]2(c3ccc([N+](=O)[O-])cc3)CC(=O)N(CC34CC5CC(CC(C5)C3)C4)[C@@H]2c2ccc(CO)cc21,1.54
14,CO[C@H]1O[C@H](CO)[C@@H](OC(=O)Nc2ccc(C(F)(F)F)cc2)[C@H](OC(=O)Nc2ccc3c(c2)OCO3)[C@H]1OC(=O)Nc1ccc2c(c1)OCO2,1.54
15,NC(=O)NCC#Cc1ccc2c(c1)[C@]1(C(=O)N2)[C@H](C(=O)Nc2nc3ccccc3s2)[C@H]2C(=O)O[C@H](c3ccccc3)[C@H](c3ccccc3)N2[C@@H]1c1ccc(O)cc1,1.41
16,COCCOC(=O)N1C(=O)[C@@]2(c3cc(C#CC4(O)CCCCCC4)ccc31)[C@H](C(=O)N1CCCCCCC1)[C@H]1C(=O)O[C@H](c3ccccc3)[C@H](c3ccccc3)N1[C@@H]2c1ccc(OCCO)cc1,1.53
17,COC(=O)[C@@]1(Cc2ccccc2)[C@H]2c3cc(C(=O)N4CCCC4)[nH]c3C[C@H]2CN1C(=O)c1ccccc1,-1.74
18,CCOC(=O)[C@H]1C/C=C/C[C@H](C(=O)OCC)C(=O)O[C@H]2[C@@H](OC)O[C@H](CO)[C@@H](OC(=O)CCc3ccccc3)[C@@H]2OC1=O,0.182
19,Cc1ccc(F)cc1S(=O)(=O)N[C@@H]1CCN(Cc2ccc(OC(C)C)cc2)C1,-0.43
20,COCCOC(=O)N1C(=O)[C@@]2(c3cc(C#CC4=CCCCC4)ccc31)[C@H](C(=O)N1CCN(c3ncccn3)CC1)[C@H]1C(=O)O[C@H](c3ccccc3)[C@H](c3ccccc3)N1[C@@H]2c1ccc(O)cc1,1.53
21,COC(=O)C1(Cc2ccccc2)C=C2C(=C(C(C)C)C(=O)C2C)CN1 (stereo unspecified),-1.15
22,O=C1O[C@H](c2ccccc2)[C@H](c2ccccc2)N2[C@H]1[C@@H](C(=O)O)[C@]1(C(=O)Nc3ccccc31)[C@H]2c1ccc(O)cc1,0.548
23,COc1ccc(NC(=O)O[C@H]2[C@H](OC(=O)Nc3ccc4c(c3)OCO4)[C@@H](OC(=O)Nc3ccc4c(c3)OCO4)[C@@H](OC)O[C@@H]2CO)cc1,1.56
24,COc1c(C)cc(-c2cc3c(c(-c4ccccc4)n2)[Si](C(C)C)(C(C)C)OC3)cc1C,-0.267
25,C[C@@H](OCc1ccccc1)C1NC(=O)[C@@]23C(=O)N[C@@H](Cc4ccccc4)C2[C@H](C)[C@@]2(C)O[C@H]2C3/C=C/C/C=C\CNC(=O)CNC1=O (stereo partly specified),-0.615
26,COc1ccc([Si](C)(C)[C@@H]2[C@@H](CC(=O)N3CCC[C@H]3CO)O[C@]3(C(=O)N(Cc4ccc(N5C(=O)c6cccc7cccc5c67)cc4)c4ccccc43)[C@H]2C)cc1,1.54
